From PubChem BioAssay (NCI)
“And” between values parts separate entries of the source, which are not always exact repeats. Equal values may be shown once. Compounds without any hit were thinned out: in the full panel of roughly 83,000, 20% have a hit.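 Percent growth is the endpoint: 0 to 100 indicates growth inhibition (40 means 60% inhibition), 0 means no net growth, and negative values indicate cell death.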 The source made the active and inactive calls. The calls were made as follows: active = growth percent below 10; inactive = the rest.

What was measured:
Assay in all cases: NCI-60 one-dose screen, 48 h (100 = growth as untreated, 0 = no growth, -100 = all killed)
Conditions in all cases: 10 µM unless noted
[1] = tested on: DU-145 prostate
[2] = tested on: K-562 leukemia
[3] = tested on: MALME-3M melanoma
[4] = tested on: MDA-MB-231 breast
[5] = tested on: RXF 393 renal
[6] = tested on: SF-268 CNS
[7] = tested on: SF-295 CNS
[8] = tested on: SF-539 CNS
[9] = tested on: UACC-257 melanoma
[10] = tested on: M14 melanoma

Measured: growth

CNS(=O)(=O)N1CCc2c(Br)c3c(c(OC)c2C1CCc1ccccc1)OCO3 (stereo not given)
inactive: [1] 12.1% | [2] 13.1%
active: [3] -65% | [4] -62.8% | [5] -59.7% | [6] -12% | [7] -75.3% | [8] -86.5% | [9] -24.5% | [10] -9.58%

Cn1cc(-c2cc(N)n3nc(-c4c[nH]c5ccc(Cl)cc45)cc3n2)c2cccnc21
active: [1] -87.6% | [2] -24.9% | [3] -92.3% | [4] -82.3% | [5] -73.4% | [6] -47.4% | [7] -92.6% | [8] -95.6% | [9] -85.5% | [10] -90.5%

COc1cccc(C(N)=Nc2ccc(OCCCCCCCCn3cncn3)cc2)c1
inactive: [2] 15.8% | [3] 37.4% | [6] 27% | [9] 39.1% | [10] 22.6%

C=CCSc1nnc(-c2ccc(-c3nc4ccc(Cl)cc4[nH]3)cc2)o1
inactive: [1] 85% | [2] 19.5% | [3] 39.3% | [4] 41.2% | [5] 53.1% | [6] 75.7% | [7] 58.2% | [8] 56.3% | [9] 68.2% | [10] 28.7%

CC(=O)Nc1cccc(-n2c(COc3ccc(Br)cc3)nc3ccccc32)c1
inactive: [1] 106% and 89.7% | [2] 91.4% and 106% | [3] 96.3% and 98.8% | [4] 80% and 102% | [5] 82.4% and 106% | [6] 91% and 103% | [7] 89.6% and 103% | [8] 87.4% and 106% | [9] 130% and 107% | [10] 109% and 108%

COc1nc(N)ncc1-c1ccc2ncnc(N3CCc4cc(F)c(Cl)cc43)c2c1
inactive: [1] 30.6% | [2] 31.6% | [3] 64.3% | [6] 54.2% | [7] 17.9% | [9] 78.8% | [10] 62.4%
active: [4] -22.7% | [5] -46.2% | [8] 1.76%

Cc1nn(-c2ccccc2)c2nc(C)n(C(=O)N/N=C/c3cccc([N+](=O)[O-])c3)c(=O)c12
inactive: [1] 99.9% | [2] 62% | [4] 94.7% | [5] 115% | [6] 101% | [7] 101% | [8] 105% | [9] 78.4% | [10] 80.4%
active: [3] -10.2%

O=C(Cn1c(-c2ccccc2)nc2ccccc21)N=Nc1c(O)[nH]c2ccc(Cl)cc12
active: [1] 6.32% | [3] 5.8% | [4] -42% | [5] -63.8% | [6] 7.18% | [7] -40% | [8] -46.6%
inactive: [2] 10.6% | [9] 36.5% | [10] 14.9%

NCCCCn1c(SCCc2c[nH]c3ccccc23)nnc1-c1ccc2ccccc2n1
inactive: [1] 42.8% | [6] 42.4%
active: [2] -35.4% | [3] -99.4% | [4] -83.7% | [5] -38.3% | [7] -83.4% | [8] -99% | [9] -89.8% | [10] -90.1%

COc1ccc2[nH]c(=O)c(CSc3ccccc3Nc3nccc(-c4ccc(Cl)cc4)n3)cc2c1
active: [5] -4.36%
inactive: [1] 48.7% | [2] 39.7% | [3] 32.1% | [4] 60.9% | [6] 55.1% | [7] 32.8% | [8] 21.7% | [9] 73.4% | [10] 68.5%

Cn1cc(-c2cc(N)n3nc(-c4c[nH]c5ccccc45)cc3n2)c2cc(F)ccc21
active: [2] 3.57% | [4] -52.2% | [7] -50.8% | [8] -61.9% | [10] -0.365%
inactive: [1] 46.2% | [3] 76.8% | [5] 148% | [6] 65.3% | [9] 45.7%

FC(F)(F)c1cc2c(Cl)ncnc2n1CCN1CCCCC1
active: [2] 0.547% | [6] 9.33%
inactive: [1] 50% | [3] 86.9% | [4] 38.8% | [5] 80.8% | [7] 80.9% | [8] 73.4% | [9] 73.6% | [10] 24.1%
